HPGD inh = inhibitors of human 15-hydroxyprostaglandin dehydrogenase (HPGD) | purified HPGD, NADH fluorescence kinetic, PGE2 substrate | P15428 | 4.3% of 150,000 active | AID 894 | Potency, µM, for inactives: top-dose activity change, negative = inhibition, hits mostly inhibitors; also: potency is read from the fitted curve at half-maximal effect
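NADH formation kinetics: reaction with 30 uM PGE2 and 1 mM NAD+ (final), 20 nM enzyme, Tris-HCl pH 8 with Tween 20, after 15 min compound preincubation at room temperature. Fluorescence change, last versus first of five reads.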
IMPase inh = cell-permeable inhibitors of inositol monophosphatase (IMPase). P97697. CHO-M1 cells, IP1 accumulation, HTRF TR-FRET ratio. inhibition (IP1 accumulation), % at 46.1 µM. 120,000 tested, under 10 active. AID 901; active = well fitted curve in the direction sought with a large enough effect in the signal ratio, not every such curve was filed as active; inconclusive = small, poorly fitted or top-dose-only effect, or a change in a side signal; inactive = no such curve, though single readings can be large or run the other way; the % refers to the signal ratio;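 also: cells stimulated with carbachol in lithium chloride buffer; plate controls were DMSO basal wells for no effect and reference inhibitor wells for full effect; higher means more IMPase inhibition seen as more IP1 and lower FRET ratio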
Target sequence (P97697 whole entry, looked up): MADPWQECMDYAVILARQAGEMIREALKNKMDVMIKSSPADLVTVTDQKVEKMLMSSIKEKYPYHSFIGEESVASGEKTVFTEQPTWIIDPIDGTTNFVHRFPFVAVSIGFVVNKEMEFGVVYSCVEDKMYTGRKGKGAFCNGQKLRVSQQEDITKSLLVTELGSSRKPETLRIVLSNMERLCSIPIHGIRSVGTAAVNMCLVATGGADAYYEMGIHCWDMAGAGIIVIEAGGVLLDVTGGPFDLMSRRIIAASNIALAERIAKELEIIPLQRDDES
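Carbachol-driven Gq signalling in CHO-M1 cells (2000/well) generates IP1. Compounds that block IMPase raise IP1 and so reduce the FRET signal from Eu-anti-IP1 and d2-IP1 after a 10 min room-temperature lysis.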
ALDH1A1 block = ALDH1A1 (human) enzyme inhibition | P00352 | Purified ALDH1A1, NADH fluorescence, propionaldehyde substrate | Potency, µM (top dose mostly 75.3 µM), for the others: top-dose activity, negative = inhibition, hits mostly inhibitors | 7.3% of 220,000 active | AID 1030;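 also: potency is read from the fitted curve at half-maximal effect; plate controls were no enzyme wells and a reference inhibitor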
Target sequence (P00352 whole entry, looked up): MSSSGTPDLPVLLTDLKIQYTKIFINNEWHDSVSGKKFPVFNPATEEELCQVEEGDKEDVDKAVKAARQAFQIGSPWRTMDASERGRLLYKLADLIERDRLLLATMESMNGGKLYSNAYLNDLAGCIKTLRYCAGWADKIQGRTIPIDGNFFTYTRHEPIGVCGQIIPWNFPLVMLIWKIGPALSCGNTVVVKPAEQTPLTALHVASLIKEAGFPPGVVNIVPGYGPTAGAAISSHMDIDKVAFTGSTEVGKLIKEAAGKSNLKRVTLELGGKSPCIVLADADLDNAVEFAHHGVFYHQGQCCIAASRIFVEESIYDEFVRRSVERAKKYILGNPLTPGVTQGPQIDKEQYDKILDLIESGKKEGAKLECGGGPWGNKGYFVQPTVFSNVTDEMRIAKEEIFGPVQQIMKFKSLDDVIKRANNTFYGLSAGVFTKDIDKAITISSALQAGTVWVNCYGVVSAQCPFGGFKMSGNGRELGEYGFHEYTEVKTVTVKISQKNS
PNC inhibitor = inhibitors of perinucleolar compartment assembly | PC3M PTB-GFP, PNC prevalence imaging, 16 h; stronger effect = lower value | activity change (PNC), negative = inhibition, % at 10 µM | 3.1% of 140,000 active | AID 2417;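 active = readout at or below -70, meaning at least 70% loss of cells showing the perinucleolar compartment, a nuclear body marking cancer cells; inconclusive = readout between -30 and a set limit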;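 also: plate controls were DMSO wells for no effect and camptothecin positive control wells for full effect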
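PC3M cells stably expressing PTB-GFP, 750–1000 cells/well, treated 16 h at 37 °C with compound (23 nl of library stock), in duplicate. After paraformaldehyde fixation and Hoechst stain, imaged at 20x; PNC prevalence scored by image analysis.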
NPSR antag = antagonists of human neuropeptide S receptor cAMP signaling; 1% of 220,000 active; Potency, µM (top dose mostly 38.3 µM), without a hit: top-dose activity change, negative = inhibition, hits mostly inhibitors; CHO-NPSR cells, cAMP TR-FRET, antagonist mode; AID 1461; active = well fitted curve in the direction sought with a large enough effect; inconclusive = small, poorly fitted or top-dose-only effect, or another doubt; inactive = no such curve, though single readings can be large; an effect the other way counts as inactive or inconclusive; also: potency is read from the fitted curve at half-maximal effect; nearly all actives have a fitted effect of over 50% in size
IMPase Li cell = cell-permeable IMPase inhibitors with lithium potentiation. CHO-M1 cells, IP1 TR-FRET (IP-One), carbachol + lithium. Potency, µM (series often up to 59.4 µM), without a hit: top-dose activity, negative = IMPase inhibition, most hits filed as inhibitors. 0.35% of 210,000 active; active = well fitted curve in the direction sought with a large enough effect; inconclusive = small, poorly fitted or top-dose-only effect, or another doubt; inactive = no such curve, though single readings can be large; an effect the other way counts as inactive or inconclusive;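 also: IP1 builds up when IMPase is blocked and the TR-FRET signal falls; potency is read from the fitted curve at half-maximal effect; plate controls were basal vehicle for no effect and high inhibitor control for full effect; nearly all actives have a fitted effect of over 50% in size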
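Test compounds were applied to CHO-M1 cells previously cultured for 16–30 h at 2000 per well. A small lithium amount accompanied them; after 30 min at 37C, IP1 was quantified by TR-FRET.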
Starred values were filed as active, the others as inactive; ? = inconclusive; . = no result given; ! = repeats disagree; [ ] = dose if it differs, or a comment. This is a sample that favours compounds with a hit; in the whole collection about 11% have one here. Unless noted, calls follow the shape of the dose curve; as a rule, active = well fitted inhibition curve with a large enough effect (not every such curve was filed as active); inconclusive = small, poorly fitted or top-dose-only effect, or another doubt; inactive = no such curve, though single readings can be large or run the other way. Unless noted, % is scaled to controls: 0 for no effect and ±100 for the full control effect.

SMILES	HPGD inh	IMPase inh	ALDH1A1 block	PNC inhibitor	NPSR antag	IMPase Li cell
CC(=O)c1cccc(OCC(O)CN2CC=C(c3ccccc3)CC2)c1 (stereo unspecified)	-7.7%	6.0	22.4µM*	-8.3	?	-8.9%[38.3 µM]
O/N=C/c1c[nH]c2ccccc12	7.08µM*	-2.3	7.9%	?	9.1%[46.1 µM]	25.8%[38.3 µM]
COP(=S)(OC)Oc1ccc(SC)c(C)c1	-11.0%	.	-2.9%	.	.	1.2%
Cc1cccc(-n2c(-c3ccc([N+](=O)[O-])cc3)nc3ccccc3c2=O)c1	-9.0%	3.7	?	13.4	-9.9%[46.1 µM]	20.0%
Cc1ccccc1-n1c(-c2ccc([N+](=O)[O-])cc2)nc2ccccc2c1=O	-2.4%	13.4	7.94µM*	-17.5	-9.1%	19.0%
COc1ccccc1CC1/C(=N/O)C2CCN1CC2 (stereo unspecified)	-8.5%	6.9	?	31.8	19.0%[46.1 µM]	25.9%[38.3 µM]
O=C1C[C@@H]2OCC=C3CN4CC[C@]56c7ccccc7N1[C@@H]5[C@@H]2[C@H]3C[C@H]46 (tested in a mixture with another compound)	-7.0%	.	-6.5%[13.5 µM]	.	.	-1.3%
Clc1nc(Cl)nc(Cl)n1	-6.4%	.	2.24µM*	.	.	-5.1%
COC(=O)[C@]1(C)CC[C@@]2(C)CC[C@@]3(C)C4=CC=C5C(=CC(=O)C(O)=C5C)[C@@]4(C)CC[C@@]3(C)C2C1 (stereo partly specified)	20µM*	.	-10.3%	.	.	29.4%
O=C(NC[P+](=O)O)OCc1ccccc1	1.5%	4.7	0.8%	32.5	2.8%[46.1 µM]	22.5%[38.3 µM]
CN(C)CC/C=C1\c2ccccc2Sc2ccc(Cl)cc21	-2.1%	8.8[20.6 µM]	3.8%[13.5 µM]	71.6	-13.5%	19.3%
COc1ccccc1/C=C1/C(=N/O)C2CCN1CC2	-26.3%	-3.1	15.8µM*	24.4	-18.1%[46.1 µM]	8.3%[38.3 µM]
O=c1c2ccccc2nc(-c2ccco2)n1-c1ccncc1	-16.1%	2.4	28.2µM*	-6.4	-17.1%[46.1 µM]	-23.2%[38.3 µM]
CCOP(=O)(NC(C)C)Oc1ccc(SC)c(C)c1 (stereo unspecified)	5.62µM*	.	?	.	.	34.2%
NC(=O)c1ccc(OCC(O)CN2CC=C(c3ccc(F)cc3)CC2)cc1 (stereo unspecified)	-8.4%	.	2.8%	.	-4.2%[46.1 µM]	13.5%
O=[N+]([O-])[N-][n+]1cnn(Cc2ccc(Cl)cc2)c1	.	.	1.4%	.	8.6%	-5.7%
[O-][Cl+2]([O-])O	-7.3%	.	?	.	.	-3.9%
Oc1ccccc1-c1ccccc1	?	.	17.8µM*	.	.	5.0%
O=C(O)CNCP(=O)(O)O	-7.4%	.	0.9%[13.5 µM]	.	.	2.1%
COc1ccc(-c2nc3ccccc3c(=O)n2-c2ccc(OC)cc2)cc1	.	.	11.2µM*	.	31.9%	15.4%
COc1ccc(-n2c(-c3ccco3)nc3ccccc3c2=O)cc1	.	.	3.1%	.	26.7%	2.4%
Cc1coc2c1CCC(C)C2 (stereo unspecified)	-5.2%	.	?	.	.	-5.0%
Cc1cc(O)c2c(c1)C(=O)c1cc(O)cc(O)c1C2=O	-28.6%	5.0	22.4µM*	.	-17.5%[46.1 µM]	16.4%
CCN(CC)c1ccc(CN2CC=C(c3ccc(F)cc3)CC2)cc1	-12.3%	11.7	3.1%	-13.8	10µM*	18.2%[38.3 µM]
C#CCN1C(=O)C2(C(C#N)=C(N)OC(C)=C2C(=O)OCc2ccccc2)c2ccccc21 (stereo unspecified)	-15.0%	9.7	0.794µM*	-13.2	-22.9%[46.1 µM]	2.6%[38.3 µM]
SMILES	HPGD inh	IMPase inh	ALDH1A1 block	PNC inhibitor	NPSR antag	IMPase Li cell
O=C(O)C1(c2ccc(Cl)cc2)CCC1	-5.6%	-10.4	0.7%	-80.9*	2.9%[46.1 µM]	29.7%[38.3 µM]
CC/C(=N\N1CCN(C)CC1)c1c(O)[nH]c(=O)[nH]c1=O	-10.7%	-7.6	-5.1%	-10.6	18.9%	6.9%
O=c1c2ccccc2nc(-c2ccccc2)n1-c1cccc(O)c1	.	.	-4.9%	.	13.9%	7.3%
Cc1ccc(-n2c(O)c(C=N)c(=O)n(-c3ccc(C)cc3)c2=O)cc1	.	.	.	.	-15.7%	.
Cc1cc(C)n(CCOC(=O)C2C(C=C(Cl)Cl)C2(C)C)n1 (stereo unspecified)	-4.7%	1.3	0.7%	?	-19.4%[46.1 µM]	38.1%[38.3 µM]
O=C1NC(=O)C2(Cc3ccccc3N3CCOCC32)C(=O)N1c1ccccc1 (stereo unspecified)	-10.9%	7.5	-5.8%	3.2	-7.0%[46.1 µM]	-11.9%[38.3 µM]
c1cc2n(c1)-c1c(ccc3c1OCO3)CNC2c1ccc2c(c1)OCO2 (stereo unspecified)	-9.4%	-2.4[1.84 µM]	-5.3%	-6.8	-6.0%[46.1 µM]	32.7%[38.3 µM]
CN(C)CCC=C1c2ccccc2CCc2ccccc21	-0.5%	9.7[20.6 µM]	17.8µM*!	-3.0	-22.7%	23.9%
CCCCC1C(=O)NC(=S)NC1=O	12.6µM*	-8.3	31.6µM*	-14.6	-9.8%[46.1 µM]	7.0%
C/C(CC(=O)N1CCN(C=O)CC1)=N\NC(=O)c1cccc([N+](=O)[O-])c1	.	.	25.1µM*	.	-11.1%	1.5%
Cc1ccccc1Cc1c(C)nc2nc(SCC(=O)N3CCC4(CC3)OCCO4)nn2c1C	-5.4%	4.8	1.9%	-1.5	-9.8%[46.1 µM]	1.9%[38.3 µM]
COc1ccccc1CCNC1CCCC(C)C1 (stereo unspecified)	-5.8%	.	18.2%	16.1	20.7%	3.9%
c1c[nH]cn1	-7.9%	.	?	.	.	-16.1%
C/C(=N\N1CCN(C)CC1)c1c(O)[nH]c(=O)[nH]c1=O	-8.7%	.	-3.7%	-121.5*	21.8%	-10.7%
CCCN(CCC)C1Cc2cc(OC)c(OC)cc2C1	-16.6%	12.4	22.4µM*!	.	-4.9%[46.1 µM]	18.0%
C=CCSc1nnc(NC(=O)c2ccc(Cl)nc2)s1	28.2µM*	-9.1	?	-23.6	-21.0%[46.1 µM]	17.1%[38.3 µM]
O=c1c2ccccc2nc(-c2ccc([N+](=O)[O-])cc2)n1-c1ccccc1	-14.5%	6.5	3.16µM*	-7.4	-4.8%	21.4%
O=C1NC(=S)NC(=O)C1C1CCCCC1	.	.	.	.	-11.5%	.
CCCN(C/C=C\I)[C@@H]1CCc2ccc(O)cc2C1	-7.5%	15.6	2.3%	.	.	27.5%
NC(=O)CSP(=O)(c1ccccc1)c1ccccc1	-3.6%	3.6	-10.9%	-24.6	10.3%[46.1 µM]	16.2%[38.3 µM]
COc1ccccc1CCNC1CCC(C(C)(C)C)CC1 (stereo unspecified)	.	6.5	?	-111.9*	3.9%[46.1 µM]	.
O=c1[nH]c2ccccc2n1C1CCN(CCCC(c2ccc(F)cc2)c2ccc(F)cc2)CC1	-4.2%	?	0.3%	0.7	6.31µM*	20.2%
CN1C(=O)C(=Cc2ccc(OCCN(C)c3ccccn3)cc2)C(=O)N(C)C1=O	.	.	7.94µM*	.	-8.4%	5.0%
COc1ccc(C2NCc3ccc4c(c3-n3cccc32)OCO4)cc1O (stereo unspecified)	-12.0%	3.3	-5.5%	-108.2*	?	6.6%[38.3 µM]
O=C(N/N=C\C1C(=O)NC(=S)N(c2ccccc2)C1=O)c1ccc(O)cc1 (stereo unspecified)	.	.	10µM*	.	0.0%	3.2%
